SMILES strings stand for the structures. Inconclusive results are not listed. Calls of active or inactive are those of the source. Calls follow the shape of the dose curve; as a rule, active = well fitted cell-killing curve with a large enough effect; inconclusive = small, poorly fitted or top-dose-only effect, or effect the other way; inactive = no such curve, though single readings can be large or run the other way.

The source of these data is PubChem BioAssay AID1345085 (National Center for Advancing Translational Sciences (NCATS), 2018).
% is scaled to controls: 0 for no effect and ±100 for the full control effect; potency is read from the fitted curve at half-maximal effect.

The experiment concerns Tov-21-G. Put plainly: Confirmatory qHTS for gynecologic anti-cancer compounds from libraries of approved drugs and bioactive compounds. Also: nearly all actives have a fitted effect of over 55% in size. The settings on record: gynecologic cancer cell panel viability, ATPlite luminescence, 48 h; series mostly up to 57.7 µM. A digest of the protocol:
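Cells (1,000/well) were plated, left 16 h at 37 C/5% CO2, then given compound at 11 concentrations (1:3) from 57.5 uM to 0.977 nM for 48 h. ATPlite luminescence after 15 min at room temperature gave IC50 values.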
(In qHTS, concentration-response curves come from the screen itself.)
Regarding `CN1CCN(CCOc2cc(OC3CCOCC3)c3c(Nc4c(Cl)ccc5c4OCO5)ncnc3c2)CC1`, the Potency is 0.243 µM (active).

In the case of `CC(C)C[C@H](NC(=O)[C@H](Cc1ccccc1)NC(=O)c1cnccn1)B(O)O`, the Potency is 0.0968 µM (active).

As for `COc1cc2nccc(Oc3ccc(NC(=O)Nc4cc(C)on4)c(Cl)c3)c2cc1OC`, the Potency was 19.3 µM (active).

Take `C1CCC(C(CC2CCCCN2)C2CCCCC2)CC1` (stereo unspecified): the Potency was 12.2 µM (active).

As for `CCn1c(-c2nonc2N)nc2c(C#CC(C)(C)O)ncc(OCC3CCCNC3)c21` (stereo unspecified), the Potency was 0.0306 µM (active).

As for `CCC(=O)N1CCN(c2ccc(-n3c(=O)ccc4cnc5ccc(-c6cnc7ccccc7c6)cc5c43)cc2C(F)(F)F)CC1`, the Potency is 0.314 µM (active).

`Nc1ccccc1NC(=O)c1ccc(CNc2nccc(-c3cccnc3)n2)cc1`: the Potency is 2.43 µM (active).

Turning to `O=C(CCCCCCC(=O)Nc1ccccc1)NO`, the Potency is 4.85 µM (active).

Consider `CCc1cccc(CC)c1NC(=O)N1Cc2[nH]nc(NC(=O)c3ccc(N4CCN(C)CC4)cc3)c2C1`, for which the Potency was 2.73 µM (active).

As to `CCCC(Nc1nc(-c2ccc(NC(=O)NCC)c(OC)c2)ncc1C)c1cccnc1` (stereo unspecified), the Potency was 0.0306 µM (active).

Turning to `CC(=O)O[C@H]1C(=O)[C@@]2(C)[C@H]([C@H](OC(=O)c3ccccc3)[C@]3(O)C[C@H](OC(=O)[C@H](O)[C@@H](NC(=O)c4ccccc4)c4ccccc4)C(C)=C1C3(C)C)[C@]1(OC(C)=O)CO[C@@H]1C[C@@H]2O`, the activity change, negative = viability loss was 0.907% [at 11 µM] (inactive).

Regarding `CN(C)C1CCN(C(=O)c2ccc(NC(=O)Nc3nc(N4CCOCC4)nc(N4CCOCC4)n3)cc2)CC1`, the Potency is 0.172 µM (active).

Consider `COC(C(=O)N1Cc2[nH]nc(NC(=O)c3ccc(N4CCN(C)CC4)cc3)c2C1)c1ccccc1` (stereo unspecified), for which the Potency is 1.37 µM (active).

With `Cc1cnc(Nc2cccc(CN3CCOCC3)c2)nc1Nc1cccc(S(=O)(=O)NC(C)(C)C)c1`, the Potency was 3.06 µM (active).

With `Nc1ncn([C@@H]2O[C@H](CO)[C@@H](O)[C@H]2O)c(=O)n1`, the Potency was 19.3 µM (active).

As to `CCN1CCN(Cc2ccc(-c3cc4c(NC(C)c5ccccc5)ncnc4[nH]3)cc2)CC1` (stereo unspecified), the Potency was 1.72 µM (active).

Regarding `CC[C@]1(O)C[C@H]2CN(CCc3c([nH]c4ccccc34)[C@@](C(=O)OC)(c3cc4c(cc3OC)N(C=O)[C@H]3[C@@](O)(C(=O)OC)[C@H](OC(C)=O)[C@]5(CC)C=CCN6CC[C@]43[C@@H]65)C2)C1`, the Potency was 0.611 µM (active).

Turning to `CCC1C(=O)N(C)c2cnc(Nc3ccc(C(=O)NC4CCN(C)CC4)cc3OC)nc2N1C1CCCC1` (stereo unspecified), the Potency is 1.93 µM (active).

On to `CC(=O)c1cnc2ccc(-c3cc(Cl)c(O)c(Cl)c3)nc2c1NC1CCC(CN(C)C)CC1` (stereo unspecified), for which the Potency was 0.559 µM (active).

On to `O=C1c2c(O)ccc(O)c2C(=O)c2c(NCCNCCO)ccc(NCCNCCO)c21`, for which the Potency was 4.32 µM (active).

`COc1cc2c(cc1-c1c(C)noc1C)ncc1[nH]c(=O)n(C(C)c3ccccn3)c12` (stereo unspecified): the Potency was 6.85 µM (active).

Consider `Cc1cc(CN2CCN(c3c(Br)cnc4nc(-c5ccc(N6CCN(C)CC6)cc5)[nH]c34)CC2)no1`, for which the Potency was 24.3 µM (active).

For `CNC(=O)c1ccccc1Sc1ccc2c(/C=C/c3ccccn3)n[nH]c2c1`, the Potency is 10.9 µM (active).

With `Cc1ccc(-n2[nH]c(C)c(N=Nc3cccc(-c4cccc(C(=O)O)c4)c3O)c2=O)cc1C`, the Potency result is “inactive”.

On to `CCc1c2c(nc3ccc(OC(=O)N4CCC(N5CCCCC5)CC4)cc13)-c1cc3c(c(=O)n1C2)COC(=O)[C@]3(O)CC`, for which the Potency is 21.7 µM (active).

With `Cc1cc(SCc2sc(-c3ccc(C(F)(F)F)cc3)nc2C)ccc1OCC(=O)O`, the Potency result is “inactive”.

For the molecule `COc1cccc2c1C(=O)c1c(O)c3c(c(O)c1C2=O)C[C@@](O)(C(=O)CO)C[C@@H]3O[C@H]1C[C@H](N)[C@H](O[C@@H]2CCCCO2)[C@H](C)O1`, the Potency was 8.63 µM (active).

Turning to `Nc1nc(=S)c2[nH]cnc2[nH]1`, the Potency entry is “inactive”.

`COc1cc(F)c(F)c(Nc2ccc(I)cc2F)c1NS(=O)(=O)C1(CC(O)CO)CC1` (stereo unspecified): the Potency was 13.7 µM (active).

For `O=c1cc(CN2CCOCC2)occ1OCCCCCSc1ccnc2cc(C(F)(F)F)ccc12`, the Potency result is “inactive”.

Consider `O=C(CCCCCCNC(=O)c1cnc(N(c2ccccc2)c2ccccc2)nc1)NO`, for which the Potency is 21.7 µM (active).
